# Experimental data as given in article PMC12136788.
# Changes are numbered by the printed parent chain. Over roughly 24,000 sequences, “enrichment r” has its median near 0.99; the highest 2% begin near 3.7. Only a selection was taken, and the highest values are over-represented in it overall.
# T1: UNK ZnF1-3 (human, UniProt Q9C0B0 31-174)
# T1 sequence: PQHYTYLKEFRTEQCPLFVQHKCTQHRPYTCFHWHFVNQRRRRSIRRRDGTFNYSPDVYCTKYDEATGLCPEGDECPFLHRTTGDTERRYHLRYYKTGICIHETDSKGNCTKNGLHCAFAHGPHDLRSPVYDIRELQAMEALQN
# B1: chr2:179803060:179803061:+_ENSMUSG00000039086_ENSMUST00000041126|mus_mus|FALSE|FALSE (ssRNA)
# RNA: GGGAGUUCUACAGUCCGACGAUCAUGUAAAAAAAAAAAAAAUCACCCAAUUCUCACUGUAUAAAACUUGUCCUUUUCAUUUGAAAGAACGUAAUAAAGUUAUUUGGAUUCAUUAAAAAUGCAGUGUGGAUUUCAGACUUCCCUCAACAGAGGAUUGAGCAUCA
# B2: chr4:109959894:109959895:-_ENSMUSG00000028546_ENSMUST00000106598|mus_mus|motif|central (ssRNA)
# RNA: GGGAGUUCUACAGUCCGACGAUCGCUUCGACUCUUCUCUUAAAAUUUGCAAAGGUUUCAGAAUAUACUUAAAAAUGACGGCGGUUGUUUUAUAUAUAUAUAUAUUAAAGAUCCACAGACCACAGUGUGGAUGAUUGUAAAGUACAACAGAGGAUUGAGCAUCA
# B3: chr2:23028566:23028567:+_ENSMUSG00000026775_ENSMUST00000028117|mus_mus|FALSE|FALSE (ssRNA)
# RNA: GGGAGUUCUACAGUCCGACGAUCGGUCUUCUGUGUAAGAGCUUGAGCUUUGAGAAAACCCUCUGCAAAACCAGUUUUAAAUGCAUCUUGGUGAGCUUCAGGUAUGUUUUUAGUUUUCAUAAGUUUGUCCAAACUCUCAAGAUCCAACAGAGGAUUGAGCAUCA
# B4: chr22:28376736:28376737:-_ENSG00000100154_ENST00000397906|hu_hu|FALSE|FALSE (ssRNA)
# RNA: GGGAGUUCUACAGUCCGACGAUCAUUUUAGAAUUACCUAAAAGAUACUUACUUAUCUAAAUUCUCCAACUAAACUCAGUACUAAUACGACUUUCAGCAUUUCCUUUCUUUAUAAAAUAAAUUAAUGGUUACCCCUAACUAGAUCAACAGAGGAUUGAGCAUCA
# B5: chr4:109959894:109959895:-_ENSMUSG00000028546_ENSMUST00000106598|mus_mus|FALSE|FALSE (ssRNA)
# RNA: B2 RNA with G79U, G80A, G82U, G83A
# B6: 72560208_72560328_3170_3pUTR_ENSMUSG00000056429_ENSMUST00000070524|mouse|control|control (ssRNA)
# RNA: GGGAGUUCUACAGUCCGACGAUCUCCUAAAAAUUAGCGGAGAGUAUACCUAGAUAAUUUCUUUAAAAAAAAAAAAGUGGACUUCUGUGAUGAUAAAAAUGUUUUUAGUUUAUAGUGUGGAGUUUUCAGAUGAUUAGAGAAAGUCAACAGAGGAUUGAGCAUCA
# B7: chr18:25531195:25531196:-_ENSG00000170558_ENST00000399380|hu_mus|motif|central (ssRNA)
# RNA: GGGAGUUCUACAGUCCGACGAUCCUUUUUUUUUUUUUGUGUGUAAUUUUUUUGGUACAAAUUAUGUAAAACACUUGUGCGGAGAACUUUUACCCCUCCCCAAAACGAAACAAACAAAAAGAAAAUAAAAAAAUUUAAAAAAAACAACAGAGGAUUGAGCAUCA
# B8: chr19:15271055:15271056:-_ENSG00000074181_ENST00000263388|hu_mus|motif|central (ssRNA)
# RNA: GGGAGUUCUACAGUCCGACGAUCAUAUAUAUUUUGUAAAAAAUAAUAAUAAUAAUAAGUUUGUUUAAAUGAAUUUGUCUCGGUACAAAAUGUAAAAAAGAAAAAAAUAAUAACUCACUCUUGUCAGAGUGUGAGACAAUGAGACAACAGAGGAUUGAGCAUCA
# B9: chr1:60041781:60041782:+_ENSMUSG00000041040_ENSMUST00000036540|mus_hu|mus_mus_mus_hu_False|38_58 (ssRNA)
# RNA: GGGAGUUCUACAGUCCGACGAUCAAGUUUACAAUAGUAAAGUAAAUGCAGUAGUGGCAAAUUUUCUUUUAUUUUCCUUCCUAAAAGAAAAUCUUUAGAUCUCAGUUCUAGUCUUGGACAUAGUGAAAGCUAUAAAUUCUGACUCAACAGAGGAUUGAGCAUCA
# B10: chr7:141450121:141450122:+_ENSG00000106028_ENST00000265304|hu_mus|hu_hu_hu_mus_True|8_98 (ssRNA)
# RNA: GGGAGUUCUACAGUCCGACGAUCUCAUCCGUUCUAUUCCUUCUCUUUUGUCUGGUCACUCAGAAAUAUAAUGUUAUCAGCUAUGAUUGUUGUUGCUUGCCGCCUCACAUUGUUUUUAUCCAUGUACUCACCAUAGUCCACUUUCAACAGAGGAUUGAGCAUCA
# B11: chr4:17845017:17845018:+_ENSG00000109805_ENST00000514176|hu_mus|hu_hu_hu_mus_False|48_108 (ssRNA)
# RNA: GGGAGUUCUACAGUCCGACGAUCGCUUCCUAACUUAGUAUCUUCAUUAAGGAACUCUGCAAGGUUAAGUUUACUUUUCUGUAGCGCGCGGUUUUGGGCUCGUCUGGGUAAUCUCAUCUUCAUUUCUGAUGGUGGUUCAUGAUCCAACAGAGGAUUGAGCAUCA
# B12: chr8:67197462:67197463:-_ENSMUSG00000031604_ENSMUST00000034015|mus_mus|FALSE|FALSE (ssRNA)
# RNA: GGGAGUUCUACAGUCCGACGAUCUCCGAACUGACCAGUGUAUGUAAAAGGCUUAAAAGGCAACGUCAACUUCAGCCUCCUAUGGCAUGAAGUGGUGAGUUGUACAUUAAUACUUCCUCCAGUUCCCGAAACCUUUUGGUGAGGCAACAGAGGAUUGAGCAUCA
# B13: chr5:150025729:150025730:+_ENSMUSG00000041264_ENSMUST00000121416|mus_mus|FALSE|FALSE (ssRNA)
# RNA: GGGAGUUCUACAGUCCGACGAUCCACGAAGGCUCUCUUCUGAUCUUCUUUCCGAGGCUGAUUCUGUGCUGACCUGGCUGCUACUGUUUUAGAAGACGCUGUGGUUUCUCGUUUUCUCAAAUUAGAUGCCUGAGAUUUACCAGGCAACAGAGGAUUGAGCAUCA
# B14: chr8:87797514:87797515:-_ENSMUSG00000031696_ENSMUST00000034131|mus_hu|motif|central (ssRNA)
# RNA: GGGAGUUCUACAGUCCGACGAUCAUUAUGGAAUCCACCUGGUCUUGAGAGACAAUUUCUGUGUUAUAAUCCAGAACAUUACGGAGCACAUAACAACUCAUGCUCUUUCUGGACUCGUAGUCAAAGUACUCAAAGAGUGGGUGACAACAGAGGAUUGAGCAUCA
# Target: T1, UNK ZnF1-3
# Experiment: nsRBNS (natural sequence RNA bind-n-seq); RBNS binding buffer (assumed for nsRBNS): 25 mM Tris pH 7.5, 150 mM KCl, 3 mM MgCl2, 0.01% Triton X-100, 500 ug/ml BSA, 20 U/ml SUPERase-In, 4 C; UNK is unkempt and MSI1 is Musashi-1; names of the RNAs are library labels; protein concentration not given here; high values mean tight binding
row,Binder,binding signal
1,B1,5.86 enrichment R
2,B2,3.36 enrichment R
3,B3,1.2 enrichment R
4,B4,1.4 enrichment R
5,B5,4.13 enrichment R
6,B6,8.87 enrichment R
7,B7,3.31 enrichment R
8,B8,11.3 enrichment R
9,B9,0.462 enrichment R
10,B10,0.398 enrichment R
11,B11,0.472 enrichment R
12,B12,0.838 enrichment R
13,B13,0.579 enrichment R
14,B14,0.988 enrichment R
